Legend:
Test in all cases: DAPPL (digital affinity profiling via proximity ligation, sequencing); 10 mM Tris-HCl pH 7.5, 50 mM NaCl, 1 mM DTT, 4% glycerol, room temperature, 30 min; GST-TFs on glutathione beads, 16-mer random dsDNA library, 0.1% formaldehyde crosslink after washing; high values mean tight binding
[1] = target: T1, FEV (Homo sapiens, UniProt Q99581 1-238); conditions: protein: recombinant; tags: N-terminal GST; dsDNA, one strand shown
T1 sequence: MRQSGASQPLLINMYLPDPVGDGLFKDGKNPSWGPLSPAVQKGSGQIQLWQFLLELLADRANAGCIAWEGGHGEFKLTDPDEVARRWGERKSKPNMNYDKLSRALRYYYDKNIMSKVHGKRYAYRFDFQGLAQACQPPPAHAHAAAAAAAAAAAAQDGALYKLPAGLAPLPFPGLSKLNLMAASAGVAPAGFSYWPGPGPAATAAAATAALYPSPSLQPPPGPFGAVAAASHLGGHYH
How it was run: (§1)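 After expression in yeast as GST fusions, human transcription factors were bound to glutathione beads, DNA-barcoded and mixed with a tag-only sample. The pools were incubated with 200 nmole of a 16-mer random double-stranded DNA library in Tris/NaCl/DTT/glycerol buffer (30 min, room temperature), washed and crosslinked with 0.1% formaldehyde. Proximity ligation with BsaI/T4 ligase ran for 1 h at 37 °C, before PCR amplification and sequencing on an Illumina NextSeq500. Binding signal is a hexamer's read frequency for a factor divided by its frequency for the tag-only sample.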

[2] = target: ETV5 (Homo sapiens, UniProt P41161 1-510); conditions: protein: recombinant; tags: N-terminal GST; dsDNA, one strand shown
How it was run: as §1

[3] = target: HSF1 (Homo sapiens, UniProt Q00613 1-529); conditions: protein: recombinant; tags: N-terminal GST; chain copies: 3; dsDNA, one strand shown
How it was run: as §1

[4] = target: T2, SPIC (Homo sapiens, UniProt Q8N5J4 1-248); conditions: protein: recombinant; tags: N-terminal GST; dsDNA, one strand shown
T2 sequence: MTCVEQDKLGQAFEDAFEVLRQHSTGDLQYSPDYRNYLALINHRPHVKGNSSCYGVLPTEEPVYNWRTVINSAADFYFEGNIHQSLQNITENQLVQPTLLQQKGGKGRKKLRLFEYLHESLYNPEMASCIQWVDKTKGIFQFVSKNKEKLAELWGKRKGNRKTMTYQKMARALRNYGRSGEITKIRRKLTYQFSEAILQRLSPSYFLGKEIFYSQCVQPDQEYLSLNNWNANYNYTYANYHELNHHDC
How it was run: as §1

[5] = target: ELF4 (Homo sapiens, UniProt Q99607 1-663); conditions: protein: recombinant; tags: N-terminal GST; dsDNA, one strand shown
How it was run: as §1

[6] = target: T3, ELK4 (Homo sapiens, UniProt P28324-2 1-405); conditions: protein: recombinant; tags: N-terminal GST; dsDNA, one strand shown
T3 sequence: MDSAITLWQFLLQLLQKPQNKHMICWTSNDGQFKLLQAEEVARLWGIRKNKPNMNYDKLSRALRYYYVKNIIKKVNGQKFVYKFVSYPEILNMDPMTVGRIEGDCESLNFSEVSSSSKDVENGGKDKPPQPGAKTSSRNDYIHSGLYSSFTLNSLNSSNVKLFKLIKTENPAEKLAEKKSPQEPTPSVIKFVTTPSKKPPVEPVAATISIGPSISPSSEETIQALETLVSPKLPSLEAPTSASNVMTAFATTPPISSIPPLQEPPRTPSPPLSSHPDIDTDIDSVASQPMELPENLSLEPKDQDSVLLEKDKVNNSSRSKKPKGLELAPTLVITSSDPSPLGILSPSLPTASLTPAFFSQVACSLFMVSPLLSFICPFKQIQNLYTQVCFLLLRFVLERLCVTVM
How it was run: as §1

[7] = target: T4, ETV2 (Homo sapiens, UniProt O00321 1-342); conditions: protein: recombinant; tags: N-terminal GST; dsDNA, one strand shown
T4 sequence: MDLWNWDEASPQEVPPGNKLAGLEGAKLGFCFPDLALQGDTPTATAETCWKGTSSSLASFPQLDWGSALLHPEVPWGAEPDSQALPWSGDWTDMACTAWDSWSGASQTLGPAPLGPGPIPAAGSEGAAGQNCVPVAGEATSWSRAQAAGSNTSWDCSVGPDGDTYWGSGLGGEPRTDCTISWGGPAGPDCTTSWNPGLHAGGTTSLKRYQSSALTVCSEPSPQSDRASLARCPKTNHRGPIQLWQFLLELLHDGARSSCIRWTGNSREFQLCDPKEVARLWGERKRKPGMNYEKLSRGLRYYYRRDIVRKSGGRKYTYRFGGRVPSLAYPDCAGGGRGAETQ
How it was run: as §1

[8] = target: T5, ELF3 (Homo sapiens, UniProt P78545 1-371); conditions: protein: recombinant; tags: N-terminal GST; dsDNA, one strand shown
T5 sequence: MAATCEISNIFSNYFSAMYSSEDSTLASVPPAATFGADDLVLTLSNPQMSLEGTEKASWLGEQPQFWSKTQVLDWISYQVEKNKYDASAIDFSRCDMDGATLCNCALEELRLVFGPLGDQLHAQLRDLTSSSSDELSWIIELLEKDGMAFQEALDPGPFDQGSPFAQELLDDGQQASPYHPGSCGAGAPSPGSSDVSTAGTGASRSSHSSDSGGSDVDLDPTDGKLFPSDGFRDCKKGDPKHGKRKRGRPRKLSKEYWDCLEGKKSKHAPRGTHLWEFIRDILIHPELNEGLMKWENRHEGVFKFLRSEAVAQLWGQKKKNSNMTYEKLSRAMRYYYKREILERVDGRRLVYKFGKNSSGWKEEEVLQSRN
How it was run: as §1

[9] = target: CRX (Homo sapiens, UniProt O43186 1-299); conditions: protein: recombinant; tags: N-terminal GST; dsDNA, one strand shown
How it was run: as §1

[10] = target: ETV1 (Homo sapiens, UniProt P50549 1-477); conditions: protein: recombinant; tags: N-terminal GST; dsDNA, one strand shown
How it was run: as §1

[11] = target: T6, ERF (Homo sapiens, UniProt P50548 1-548); conditions: protein: recombinant; tags: N-terminal GST; dsDNA, one strand shown
T6 sequence: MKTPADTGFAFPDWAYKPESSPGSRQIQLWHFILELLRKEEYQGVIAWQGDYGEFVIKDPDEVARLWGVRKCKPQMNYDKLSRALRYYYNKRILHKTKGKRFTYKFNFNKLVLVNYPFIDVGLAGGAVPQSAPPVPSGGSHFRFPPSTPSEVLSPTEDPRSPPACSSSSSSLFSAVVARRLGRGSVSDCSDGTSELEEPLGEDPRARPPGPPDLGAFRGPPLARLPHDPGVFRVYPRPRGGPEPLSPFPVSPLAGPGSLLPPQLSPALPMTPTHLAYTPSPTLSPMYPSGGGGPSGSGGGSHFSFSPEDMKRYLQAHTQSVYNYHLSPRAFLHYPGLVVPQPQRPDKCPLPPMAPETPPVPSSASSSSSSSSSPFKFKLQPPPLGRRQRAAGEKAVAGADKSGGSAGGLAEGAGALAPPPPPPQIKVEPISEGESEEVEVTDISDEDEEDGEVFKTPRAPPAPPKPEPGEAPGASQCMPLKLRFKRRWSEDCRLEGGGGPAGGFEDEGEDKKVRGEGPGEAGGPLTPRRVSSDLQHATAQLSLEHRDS
How it was run: as §1

[12] = target: T7, ETV3L (Homo sapiens, UniProt Q6ZN32 1-361); conditions: protein: recombinant; tags: N-terminal GST; dsDNA, one strand shown
T7 sequence: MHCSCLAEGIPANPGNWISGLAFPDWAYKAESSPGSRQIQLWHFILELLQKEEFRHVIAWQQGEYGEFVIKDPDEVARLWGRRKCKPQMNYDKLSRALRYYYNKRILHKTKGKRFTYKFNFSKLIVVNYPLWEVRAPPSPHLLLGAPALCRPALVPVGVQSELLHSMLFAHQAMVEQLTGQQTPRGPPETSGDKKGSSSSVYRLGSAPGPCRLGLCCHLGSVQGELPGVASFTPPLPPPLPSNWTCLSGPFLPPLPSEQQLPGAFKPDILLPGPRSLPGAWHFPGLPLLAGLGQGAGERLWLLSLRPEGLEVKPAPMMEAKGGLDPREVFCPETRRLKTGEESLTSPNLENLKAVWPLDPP
How it was run: as §1

[13] = target: T8, ETS2 (Homo sapiens, UniProt P15036 1-469); conditions: protein: recombinant; tags: N-terminal GST; dsDNA, one strand shown
T8 sequence: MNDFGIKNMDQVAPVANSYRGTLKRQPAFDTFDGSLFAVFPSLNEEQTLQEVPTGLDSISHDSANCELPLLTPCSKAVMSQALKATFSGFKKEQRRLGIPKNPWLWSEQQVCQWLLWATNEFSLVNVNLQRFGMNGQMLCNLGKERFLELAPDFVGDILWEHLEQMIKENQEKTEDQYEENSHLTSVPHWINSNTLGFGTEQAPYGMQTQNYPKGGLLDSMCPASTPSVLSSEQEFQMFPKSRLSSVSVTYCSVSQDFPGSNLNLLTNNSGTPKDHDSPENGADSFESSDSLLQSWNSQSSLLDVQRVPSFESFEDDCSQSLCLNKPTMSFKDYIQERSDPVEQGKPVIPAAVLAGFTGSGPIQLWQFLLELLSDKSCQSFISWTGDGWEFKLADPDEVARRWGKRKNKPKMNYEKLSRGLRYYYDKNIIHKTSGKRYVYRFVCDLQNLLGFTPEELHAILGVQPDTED
How it was run: as §1

[14] = target: T9, SPDEF (Homo sapiens, UniProt O95238 1-335); conditions: protein: recombinant; tags: N-terminal GST; dsDNA, one strand shown
T9 sequence: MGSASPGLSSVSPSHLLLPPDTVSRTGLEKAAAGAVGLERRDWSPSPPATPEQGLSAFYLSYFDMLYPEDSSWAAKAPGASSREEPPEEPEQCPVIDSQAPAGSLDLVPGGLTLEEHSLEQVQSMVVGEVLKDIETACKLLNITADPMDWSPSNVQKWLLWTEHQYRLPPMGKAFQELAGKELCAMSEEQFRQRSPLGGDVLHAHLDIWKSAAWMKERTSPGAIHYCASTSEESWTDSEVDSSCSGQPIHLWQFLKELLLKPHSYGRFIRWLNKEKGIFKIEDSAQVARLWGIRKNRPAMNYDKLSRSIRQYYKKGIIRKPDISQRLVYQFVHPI
How it was run: as §1

[15] = target: T10, ETV7 (Homo sapiens, UniProt Q9Y603 1-341); conditions: protein: recombinant; tags: N-terminal GST; dsDNA, one strand shown
T10 sequence: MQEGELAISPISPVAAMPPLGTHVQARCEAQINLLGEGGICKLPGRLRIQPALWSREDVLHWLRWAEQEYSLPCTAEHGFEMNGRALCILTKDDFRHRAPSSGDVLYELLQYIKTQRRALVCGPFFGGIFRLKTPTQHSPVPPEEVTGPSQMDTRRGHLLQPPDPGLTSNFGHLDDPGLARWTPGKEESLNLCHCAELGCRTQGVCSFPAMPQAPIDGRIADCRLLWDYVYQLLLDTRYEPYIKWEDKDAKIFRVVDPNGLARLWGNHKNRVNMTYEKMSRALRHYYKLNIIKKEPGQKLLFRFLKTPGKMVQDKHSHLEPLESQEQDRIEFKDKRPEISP
How it was run: as §1

[16] = target: T11, ELF5 (Homo sapiens, UniProt Q9UKW6-2 1-255); conditions: protein: recombinant; tags: N-terminal GST; dsDNA, one strand shown
T11 sequence: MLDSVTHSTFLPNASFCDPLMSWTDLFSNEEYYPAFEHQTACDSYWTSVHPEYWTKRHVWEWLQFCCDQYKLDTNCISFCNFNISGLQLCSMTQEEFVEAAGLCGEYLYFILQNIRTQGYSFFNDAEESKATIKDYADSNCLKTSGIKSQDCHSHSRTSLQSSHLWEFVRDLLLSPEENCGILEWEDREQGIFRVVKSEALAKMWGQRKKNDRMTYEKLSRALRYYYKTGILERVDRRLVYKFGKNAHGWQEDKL
How it was run: as §1

[17] = target: T12, ETV3 (Homo sapiens, UniProt P41162-2 1-143); conditions: protein: recombinant; tags: N-terminal GST; dsDNA, one strand shown
T12 sequence: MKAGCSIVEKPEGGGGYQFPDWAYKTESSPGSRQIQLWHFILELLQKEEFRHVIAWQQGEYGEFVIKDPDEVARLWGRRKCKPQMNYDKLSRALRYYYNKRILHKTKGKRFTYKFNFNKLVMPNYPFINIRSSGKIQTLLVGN
How it was run: as §1

[18] = target: ETV6 (Homo sapiens, UniProt P41212 1-452); conditions: protein: recombinant; tags: N-terminal GST; dsDNA, one strand shown
How it was run: as §1

Chain of ELF4 (Q99607 whole entry): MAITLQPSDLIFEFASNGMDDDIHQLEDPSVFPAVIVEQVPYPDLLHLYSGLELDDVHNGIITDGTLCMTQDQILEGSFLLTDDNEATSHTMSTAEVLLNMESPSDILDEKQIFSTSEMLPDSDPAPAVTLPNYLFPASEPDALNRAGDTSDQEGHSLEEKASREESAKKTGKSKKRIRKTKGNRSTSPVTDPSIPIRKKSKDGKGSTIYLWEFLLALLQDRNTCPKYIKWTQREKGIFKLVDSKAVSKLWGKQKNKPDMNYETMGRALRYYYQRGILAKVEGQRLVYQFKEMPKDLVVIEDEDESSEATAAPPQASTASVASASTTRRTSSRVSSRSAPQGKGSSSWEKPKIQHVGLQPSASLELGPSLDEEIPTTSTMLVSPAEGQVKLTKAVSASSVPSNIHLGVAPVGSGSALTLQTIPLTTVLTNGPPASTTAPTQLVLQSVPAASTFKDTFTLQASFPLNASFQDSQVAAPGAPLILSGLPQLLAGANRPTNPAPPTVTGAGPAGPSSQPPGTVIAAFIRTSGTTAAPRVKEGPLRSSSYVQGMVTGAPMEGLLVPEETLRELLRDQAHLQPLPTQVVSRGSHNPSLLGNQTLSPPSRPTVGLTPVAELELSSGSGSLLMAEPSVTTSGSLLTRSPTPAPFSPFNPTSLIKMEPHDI
Chain of CRX (O43186 whole entry): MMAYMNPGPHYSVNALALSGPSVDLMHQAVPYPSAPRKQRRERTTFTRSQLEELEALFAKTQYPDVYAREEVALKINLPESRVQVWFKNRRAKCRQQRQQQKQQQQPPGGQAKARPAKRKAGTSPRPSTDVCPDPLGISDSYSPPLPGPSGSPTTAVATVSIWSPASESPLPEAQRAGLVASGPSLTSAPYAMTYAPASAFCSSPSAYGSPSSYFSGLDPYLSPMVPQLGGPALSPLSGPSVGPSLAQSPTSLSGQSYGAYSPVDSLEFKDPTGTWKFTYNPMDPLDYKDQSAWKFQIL
Chain of HSF1 (Q00613 whole entry): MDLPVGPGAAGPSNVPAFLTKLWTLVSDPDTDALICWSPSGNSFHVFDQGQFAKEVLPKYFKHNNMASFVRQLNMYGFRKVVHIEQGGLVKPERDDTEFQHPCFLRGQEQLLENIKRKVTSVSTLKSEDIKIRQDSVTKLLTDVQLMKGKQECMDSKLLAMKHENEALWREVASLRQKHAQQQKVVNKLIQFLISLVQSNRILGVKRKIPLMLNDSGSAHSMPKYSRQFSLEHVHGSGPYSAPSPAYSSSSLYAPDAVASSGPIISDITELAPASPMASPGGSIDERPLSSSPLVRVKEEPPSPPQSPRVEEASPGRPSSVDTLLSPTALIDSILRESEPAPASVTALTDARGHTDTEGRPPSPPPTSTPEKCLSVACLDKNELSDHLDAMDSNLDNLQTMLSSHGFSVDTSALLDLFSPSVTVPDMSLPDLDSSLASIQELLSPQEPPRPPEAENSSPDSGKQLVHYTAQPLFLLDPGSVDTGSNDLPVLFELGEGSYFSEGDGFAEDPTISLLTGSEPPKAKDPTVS
Chain of ETV6 (P41212 whole entry): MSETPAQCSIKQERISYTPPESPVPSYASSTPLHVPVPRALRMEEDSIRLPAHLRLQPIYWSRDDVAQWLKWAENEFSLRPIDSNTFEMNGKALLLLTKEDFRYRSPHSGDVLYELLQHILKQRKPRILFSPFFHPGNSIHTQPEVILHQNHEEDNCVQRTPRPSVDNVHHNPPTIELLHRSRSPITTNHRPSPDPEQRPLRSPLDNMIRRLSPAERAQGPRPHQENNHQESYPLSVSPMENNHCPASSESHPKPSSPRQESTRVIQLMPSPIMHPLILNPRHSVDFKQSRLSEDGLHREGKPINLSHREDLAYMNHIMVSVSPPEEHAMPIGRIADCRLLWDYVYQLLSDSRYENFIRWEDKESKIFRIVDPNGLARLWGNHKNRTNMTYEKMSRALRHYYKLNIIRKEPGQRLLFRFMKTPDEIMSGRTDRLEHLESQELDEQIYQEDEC
Chain of ETV1 (P50549 whole entry): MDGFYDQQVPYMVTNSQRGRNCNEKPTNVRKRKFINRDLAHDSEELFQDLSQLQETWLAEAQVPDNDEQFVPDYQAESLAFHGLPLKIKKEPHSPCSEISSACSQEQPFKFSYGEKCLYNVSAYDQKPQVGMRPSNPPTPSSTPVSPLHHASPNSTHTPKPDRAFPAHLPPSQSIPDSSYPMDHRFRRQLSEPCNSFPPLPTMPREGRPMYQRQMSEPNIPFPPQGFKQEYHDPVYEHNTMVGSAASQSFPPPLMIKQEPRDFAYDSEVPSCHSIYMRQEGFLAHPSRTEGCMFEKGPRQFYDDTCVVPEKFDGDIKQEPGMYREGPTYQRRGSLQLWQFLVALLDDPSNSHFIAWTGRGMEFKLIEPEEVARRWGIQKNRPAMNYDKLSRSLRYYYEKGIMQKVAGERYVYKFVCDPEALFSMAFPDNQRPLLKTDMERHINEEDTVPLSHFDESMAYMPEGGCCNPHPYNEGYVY
Chain of ETV5 (P41161 whole entry): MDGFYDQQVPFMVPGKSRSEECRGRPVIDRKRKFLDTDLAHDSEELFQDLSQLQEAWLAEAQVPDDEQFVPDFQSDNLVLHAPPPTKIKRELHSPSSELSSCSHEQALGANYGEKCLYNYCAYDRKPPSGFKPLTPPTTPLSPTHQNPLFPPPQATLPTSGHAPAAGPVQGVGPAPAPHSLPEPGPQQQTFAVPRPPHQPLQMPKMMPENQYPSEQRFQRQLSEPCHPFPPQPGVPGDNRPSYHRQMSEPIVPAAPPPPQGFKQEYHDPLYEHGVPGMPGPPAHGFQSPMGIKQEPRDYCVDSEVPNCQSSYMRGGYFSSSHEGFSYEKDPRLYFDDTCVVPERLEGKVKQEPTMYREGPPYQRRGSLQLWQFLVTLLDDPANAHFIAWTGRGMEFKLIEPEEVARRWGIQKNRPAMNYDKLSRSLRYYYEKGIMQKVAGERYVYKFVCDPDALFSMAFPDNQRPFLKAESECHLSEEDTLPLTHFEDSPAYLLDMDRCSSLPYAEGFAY

Sequence: TCTCTC
- binding signal [1]: 1.21 fold enrichment (6-mer frequency, TF over GST control)
- binding signal [2]: 1.27 fold enrichment (6-mer frequency, TF over GST control)
- binding signal [3]: 1.59 fold enrichment (6-mer frequency, TF over GST control)
- binding signal [4]: 1.36 fold enrichment (6-mer frequency, TF over GST control)
- binding signal [5]: 1.44 fold enrichment (6-mer frequency, TF over GST control)
- binding signal [6]: 1.38 fold enrichment (6-mer frequency, TF over GST control)
- binding signal [7]: 1.34 fold enrichment (6-mer frequency, TF over GST control)
- binding signal [8]: 1.39 fold enrichment (6-mer frequency, TF over GST control)
- binding signal [9]: 1.35 fold enrichment (6-mer frequency, TF over GST control)
- binding signal [10]: 1.3 fold enrichment (6-mer frequency, TF over GST control)
- binding signal [11]: 1.31 fold enrichment (6-mer frequency, TF over GST control)
- binding signal [12]: 1.38 fold enrichment (6-mer frequency, TF over GST control)
- binding signal [13]: 1.2 fold enrichment (6-mer frequency, TF over GST control)
- binding signal [14]: 1.28 fold enrichment (6-mer frequency, TF over GST control)
- binding signal [15]: 1.11 fold enrichment (6-mer frequency, TF over GST control)
- binding signal [16]: 1.24 fold enrichment (6-mer frequency, TF over GST control)
- binding signal [17]: 1.37 fold enrichment (6-mer frequency, TF over GST control)
- binding signal [18]: 1.27 fold enrichment (6-mer frequency, TF over GST control)

From article PMC7862700, “An all-to-all approach to the identification of sequence-specific readers for epigenetic DNA modifications on cytosine”
